Bioassay records from PubChem BioAssay.
Compounds with a hit are over-represented: about 5.7% of the library has one in this group of screens.
TGFb SMAD3 inh: qHTS for Inhibitors of TGF-b | HepG2 CAGA-GFP TGF-b/SMAD3 reporter, GFP fluorescence, 18 h; TGF-beta stimulated, 500 pg/mL final | Potency, µM (top dose mostly 46.1 µM), hits mostly inhibitors | 410,000 tested, 1.2% active | AID 588855, 2011; further: nearly all actives have a fitted effect of over 65% in size
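HEPG2 CAGA-GFP cells (1000/well, DMEM with 1% FBS) were pre-incubated 2 h at 37 degrees C, given compound by pin tool, then stimulated with TGF-beta at 500 pg/mL final for 18 h before per-cell GFP fluorescence imaging.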
ATXN2 expr inh: Primary qHTS for Inhibitors of ATXN expression; HEK-293 ATXN2-luciferase reporter, luminescence, 24 h; Potency, µM (highest dose often 57 µM), hits mostly inhibitors; 360,000 tested, 0.72% active; further: nearly all actives have a fitted effect of over 55% in size
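ATXN2-luciferase reporter cells (luciferase flanked by upstream and downstream ATXN2 gene portions) were treated 24 h at 37 °C with compounds at up to 57 uM. SteadyGlo luminescence gave expression; GF-AFC fluorescence gave viability.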
IL1B secr inh: qHTS for Inhibitors of Inflammasome Signaling: IL-1-beta AlphaLISA Primary Screen; THP-1 LPS/ATP IL-1B secretion, AlphaLISA, 16 h; active compounds read low; activity change, % at 57.5 µM; 360,000 tested, 4.7% active; in the data active means activity change below about -50%; inconclusive means mostly about -30% to -49%
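Secreted IL-1B measured by AlphaLISA bead assay after 16 h compound exposure of THP-1 cells; compounds (final up to 57.5 uM) added 1 h before LPS (250 ng/mL) and ATP (1.25 mM) stimulation; lower signal means less secretion.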
ATXN viability: Viability Counterscreen for Primary qHTS for Inhibitors of ATXN expression; Potency, µM (titrated, usually from 56.7 µM), actives largely listed as cytotoxic; 400,000 tested, 0.49% active; AID 651635, 2014; S2 cells (HEK-293 line with an ATXN2-luciferase reporter) viability, CellTiter-Fluor protease fluorescence, 24 h; further: nearly all actives have a fitted effect of over 40% in size
HepG2 tox: qHTS for Inhibitors of TGF-b: Cytotox Counterscreen | HepG2 CAGA-GFP viability, ATP luminescence, 18 h | 410,000 tested, 0.76% active | Potency, µM (top dose mostly 46.1 µM), usual class: cytotoxic | AID 588856, 2011
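HepG2 CAGA-GFP cells (1000/well, DMEM with 1% FBS) received compound, then TGF-beta at 500 pg/mL final, and were incubated 18 hours at 37 degrees C. Viability was read by CellTiter-Glo luminescence. Media-only wells were set as complete cell-killing and DMSO as no toxicity.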
Hits are given with their value; – = inactive; ? = inconclusive; · = not tested or not shown; ! = not active in a repeat. Unless noted, the call rests on the fitted dose curve; in most records, active means well fitted curve in the direction sought with a large enough effect; inconclusive means small, poorly fitted or top-dose-only effect, or another doubt; inactive means no such curve, though single readings can be large; an effect the other way counts as inactive or inconclusive.

SMILES	TGFb SMAD3 inh	ATXN2 expr inh	IL1B secr inh	ATXN viability	HepG2 tox
Cc1ccc(CNc2ncnc3[nH]ncc23)o1	–	·	·	·	–
Cc1ccc(C)n1-c1ccc(C(=O)Nc2ccccc2)cc1	–	·	-64.6	–	–
Cc1nc(Nc2ccccc2Cl)sc1C(=O)Nc1ccccc1	–	–	?	–	–
Nc1ncc(C(=O)O)c(-c2ccccc2)n1	–	–	–	–	–
Nc1ncn([C@@H]2O[C@H](CO)[C@@H](O)[C@H]2O)c(=O)n1	11.2µM	6.31µM!	–	–	–
CN(N=O)c1ccc(/C=C/c2ccccc2)cc1	–	·	·	·	–
Cc1ccc(NC(=O)CSc2nc3ccccc3c3nc(CCc4c(C)n[nH]c4C)nn23)cc1F	–	–	–	?	–
COc1ccccc1NC(=O)CN1CCN(CC(=O)Nc2ccc(F)c(F)c2)CC1	6.3µM	–	·	–	–
CCCN(Cc1cccs1)C(=O)Nc1ccc(F)c(Cl)c1	?	·	·	·	–
CCOc1ccc2nc(N3C(=O)CNC3=S)sc2c1	?	?	-96.8	·	–
COc1ccc(C(=O)N/N=C/c2ccc(N(C)c3ccccc3)cc2)cc1	–	27µM	?	–	–
CN(C)CC(C)(O)c1ccc2c(c1)CN(Cc1cccn1-c1cccnc1)CCO2 (stereo not drawn)	·	·	·	–	·
COCc1ccc(C(=O)N2CCOc3c(cc(-c4cc(C)c5cccc(OC)c5n4)cc3OC)C2)o1	·	·	·	–	·
CC1(C)CC(n2c(NCCO)nc3c(c2=O)C2(CCCC2)Cc2ccccc2-3)CCO1 (stereo not drawn)	?	–	-66.4	–	–
CCc1cccc(NC(=O)C2CCC(CNS(=O)(=O)c3ccc(Br)s3)CC2)c1 (stereo not drawn)	–	–	·	–	–
CC(Sc1nnc2c(n1)[nH]c1ccccc12)C(=O)N(C)C1CCCCC1 (stereo not drawn)	?	?	-56	?	–
COC(=O)c1c[nH]c2c1-c1cc(C(=O)OCc3ccccc3)n(S(=O)(=O)c3ccc(C)cc3)c1C(=O)C2=O	0.45µM	?	–	?	0.56µM
COc1ccc(-c2nc3c4cnn(-c5ccccc5F)c4ncn3n2)cc1	·	·	·	·	–
O=C(O)/C=C/C(=O)c1ccc2c(c1)CCc1ccccc1-2	?	5.62µM	-104.5	7.08µM	11.2µM
CC(=O)Nc1ccn(C2CC3OCC(NC(=O)C(NC(=O)OC(C)(C)C)C(C)OCc4ccccc4)C3O2)c(=O)n1 (stereo not drawn)	–	·	·	·	–
O=C(NCc1ccc(N2CCCC2=O)cc1)c1cccc(Cl)c1	–	–	–	–	–
C/C(=N\NC(=O)c1ccc(O)cc1)c1ccc(N2CCOCC2)cc1	–	–	–	–	–
Cc1cc2nc(N3C(=O)CNC3=S)sc2cc1C	?	?	-97.2	?	–
O=C(CCN1CCc2ccccc2CC1)c1ccc2c(c1)OCCO2	?	?	-58.0	?	1.41µM
CCC(C)n1c(SCc2ccc(F)cc2Cl)nc2ccsc2c1=O (stereo not drawn)	–	·	·	·	–
SMILES	TGFb SMAD3 inh	ATXN2 expr inh	IL1B secr inh	ATXN viability	HepG2 tox
NNC(=O)c1nc(-c2ccccc2)cc(-c2ccccc2)n1	–	?	-82	–	–
COc1cc(OC)c(/C=N/NC(N)=S)cc1Br	–	–	–	–	–
CCOc1ccccc1NC(=O)Cn1nnc2sc3c(c2c1=O)CCC(C(C)(C)C)C3 (stereo not drawn)	–	–	·	–	–
COC(=O)C1=C(C)N(c2cc(C)cc(C)c2)/C(=C/c2ccc(O)cc2)C1=O	?	·	-57	?	–
CN(C)c1ccc(-c2n(C)c3ccccc3[n+]2C)cc1	–	–	-80.4	–	–
CCC(Cn1nnc2ccccc2c1=O)NC(=O)Nc1ccc(C)c(C)c1 (stereo not drawn)	–	·	·	·	–
CCc1cccc(C)c1NC(=O)c1cn2c3c(ccc(Cl)c3c1=O)OC(C)C2 (stereo not drawn)	–	–	·	–	–
O=C1CC(C(F)(F)C(F)(F)C(F)(F)F)=Nc2ccccc2N1	–	–	–	–	–
Cc1ccc(-n2cc(CNCCN3CCOC3=O)c(-c3ccc(F)cc3)n2)cc1	?	–	-71	–	–
Cc1ccc(C(C)C)c(OCC(O)CN(C)Cc2ccccc2)c1 (stereo not drawn)	15.8µM	–	-85.2	?	–
CCOC(=O)c1cc(OC)c2cccc(CN3CCCC(C)(C(=O)NCCOC)C3)c2c1 (stereo not drawn)	–	?	–	20µM	–
N#Cc1cnc2cc(-c3ccccc3)nn2c1N	–	–	–	–	–
CCOC(=O)N1CCN(S(=O)(=O)c2ccc(C(=O)N(CCCN(C)C)c3nc4ccc(CC)cc4s3)cc2)CC1	–	?	-62	–	–
COc1ccccc1N(C)S(=O)(=O)c1ccc(C(=O)Nc2cccc(Br)c2)cc1	–	–	-59.9	–	–
CCCC1=NN2C(=N)/C(=C\c3cc(C)n(Cc4ccccc4)c3C)C(=O)N=C2S1	?	·	–	–	–
Cc1ccc(S(=O)(=O)Nc2cccc3ncccc23)s1	?	?	-112	?	–
c1ccc2c(Nc3nc(N4CCOCC4)c4ccccc4n3)cccc2c1	25µM	?	-109	–	–
Cc1ccn2c(c1)nc(=O)c1cc(S(=O)(=O)N3CCCCC3)c(Cl)cc12	–	–	·	–	–
CN[C@H]1CCc2cc(OC)c(OC)c(OC)c2-c2ccc(N(C)CC(OC)OC)c(=O)cc21	?	·	–	14µM	–
CCN(CC)CCn1c2c(c(SCC(=O)Nc3ccccc3Cl)nc1=O)CCC2	–	–	-52	–	–
CC(CCc1ccccc1)NC(=O)CN1CCSc2ccccc21 (stereo not drawn)	–	–	-77.9	–	–
O=C1c2ccccc2C(=O)c2[nH]c(=O)[nH]c21	1µM	?	?	·	1.4µM
CCN(CC(=O)Nc1ccccc1C(F)(F)F)C(=O)c1ccc(=O)n(Cc2ccccc2)n1	–	–	–	?	–
CCOC(=O)C1CCCN(C(=O)c2ccc3c(c2)N(Cc2ccccc2)C(=O)c2ccccc2S3=O)C1 (stereo not drawn)	10µM	–	–	–	–
O=S(=O)(c1ccccc1)N(CC1CO1)c1cc(Cl)ccc1Cl (stereo not drawn)	–	–	-86	–	–
COc1cc(/C=C(\C#N)c2nc3ccccc3[nH]2)ccc1Oc1ccc([N+](=O)[O-])cn1	?	–	?	?	–
CCCCC[C@H]1CN(Cc2ccccc2)C(=O)[C@@H]1CC(=O)NCc1ccc(OC)cc1	10µM	–	–	–	–
O=C1c2ccccc2NC(c2cccc([N+](=O)[O-])c2)N1CCc1ccccc1 (stereo not drawn)	–	–	-83	–	–
CC(C)c1c(C(=O)N(C)C2CCN(C)CC2)cnn1-c1nccc(-c2ccco2)n1	·	·	·	–	·
